Calls of active or inactive are those of the source. How the source made its calls: active means hit-call score of the fitted dose curve at least 0.9, where 1 is the maximum; inactive means score below 0.9.
Experiments:
[1] = read-out: Matrix Metallopeptidase 1 (MMP1), MMP1 (gene 4312); assay: BSK_hDFCGF_MMP1: BioMAP Diversity Plus: hDFCGF Assay for Matrix Metallopeptidase 1 (MMP1) Biomarker Activity (AID 2283064); conditions: primary human foreskin fibroblasts; actives raise or lower the signal
Outline: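 Primary human foreskin fibroblasts exposed to chemicals for 24 h; MMP1 measured by ELISA. Cytotoxicity tracked by SRB staining in parallel cultures; bidirectional fit relative to DMSO.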

[2] = read-out: Plasminogen activator inhibitor-1 (PAI1), SERPINE1 (gene 5054); assay: BSK_hDFCGF_PAI1: BioMAP Diversity Plus: hDFCGF Assay for Plasminogen activator inhibitor-1 (PAI1) Biomarker Activity (AID 2283066); conditions: primary human foreskin fibroblasts; actives raise or lower the signal
Outline: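 Human foreskin fibroblasts in the hDFCGF system were dosed with compound for 24 h; PAI-1 was quantified by ELISA. Bidirectional curve fitting used DMSO as negative control and baseline.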

[3] = read-out: Intercellular Adhesion Molecule 1 (ICAM1), ICAM1 (gene 3383); assay: BSK_KF3CT_ICAM1: BioMAP Diversity Plus: KF3CT Assay for Intercellular Adhesion Molecule 1 (ICAM1) Biomarker Activity (AID 2283067); conditions: primary human keratinocytes with fibroblasts; actives raise or lower the signal
Outline: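 Cell-surface ICAM-1 was measured by ELISA 24 h after dosing primary human skin keratinocytes co-cultured with fibroblasts. Parallel SRB staining tracked overt cytotoxicity. Gain or loss of signal was fitted relative to DMSO.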

[4] = read-out: Interferon-gamma inducible Protein 10 (IP10), CXCL10 (gene 3627); assay: BSK_KF3CT_IP10: BioMAP Diversity Plus: KF3CT Assay for Interferon-gamma inducible Protein 10 (IP10) Biomarker Activity (AID 2283068); conditions: primary human keratinocytes with fibroblasts; actives raise or lower the signal
Outline: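 In a primary skin co-culture of keratinocytes and fibroblasts, IP-10 is quantified by ELISA at 24 h after dosing. SRB staining of parallel wells monitors overt toxicity. Curves are fitted both directions against DMSO.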

[5] = BSK_KF3CT_SRB: Viability Assessment in the BioMAP Diversity Plus: KF3CT Assay (AID 2283069); conditions: primary human keratinocytes with fibroblasts;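 further: total protein by sulforhodamine B staining as a cytotoxicity measure; read 24 h after compound addition; fitted for both signal gain and loss against DMSO baseline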
Outline: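 Human keratinocyte and foreskin fibroblast co-culture exposed to chemical for 24 h. Total protein measured in parallel cultures by 0.1% sulforhodamine B staining after 10% TCA fixation, read at 560 nm; bidirectional fit relative to DMSO.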

[6] = read-out: Interleukin-1 alpha (IL1a), IL1A (gene 3552); assay: BSK_KF3CT_IL1a: BioMAP Diversity Plus: KF3CT Assay for Interleukin-1 alpha (IL1a) Biomarker Activity (AID 2283070); conditions: primary human keratinocytes with fibroblasts; actives raise or lower the signal
Outline: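 Primary human keratinocyte plus foreskin fibroblast co-culture, dosed and measured at 24 h in 96-well plates. IL-1a level quantified by ELISA; bidirectional fit relative to DMSO.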

[7] = read-out: TIMP metallopeptidase inhibitor 2 (TIMP2), TIMP2 (gene 7077); assay: BSK_KF3CT_TIMP2: BioMAP Diversity Plus: KF3CT Assay for TIMP metallopeptidase inhibitor 2 (TIMP2) Biomarker Activity (AID 2283071); conditions: primary human keratinocytes with fibroblasts; actives raise or lower the signal
Outline: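 Human primary keratinocyte/foreskin fibroblast co-culture dosed with chemical and sampled at 24 h. TIMP-2 levels quantified by ELISA; bidirectional fitting against DMSO negative control as baseline.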

[8] = read-out: C-C motif chemokine 2 (Homo sapiens) (UniProt P13500); assay: BSK_KF3CT_MCP1: BioMAP Diversity Plus: KF3CT Assay for Monocyte Chemoattractant Protein 1 (MCP1/CCL2) Biomarker Activity (AID 2283073); conditions: primary human keratinocytes with fibroblasts; actives raise or lower the signal
Outline: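 ELISA read-out of MCP-1, 24 h post-dose, in primary human skin keratinocytes co-cultured with fibroblasts. Parallel SRB staining monitors cytotoxicity; changes fitted both directions relative to DMSO.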

[9] = read-out: Matrix Metallopeptidase 9 (MMP9), MMP9 (gene 4318); assay: BSK_KF3CT_MMP9: BioMAP Diversity Plus: KF3CT Assay for Matrix Metallopeptidase 9 (MMP9) Biomarker Activity (AID 2283074); conditions: primary human keratinocytes with fibroblasts; actives raise or lower the signal;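 on AC50: MMP9 protein level quantified by ELISA in the co-culture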
Outline: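 Human keratinocyte and foreskin fibroblast co-culture exposed to chemicals for 24 h; MMP9 biomarker measured by ELISA, bidirectional fitting relative to DMSO; cytotoxicity tracked by SRB total protein staining in parallel cultures.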

[10] = read-out: urokinase plasminogen activator (uPA), PLAU (gene 5328); assay: BSK_KF3CT_uPA: BioMAP Diversity Plus: KF3CT Assay for urokinase plasminogen activator (uPA) Biomarker Activity (AID 2283075); conditions: primary human keratinocytes with fibroblasts; actives raise or lower the signal
Outline: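 Primary human keratinocyte/foreskin fibroblast co-culture exposed to chemical; uPA measured by ELISA at 24 h. Bidirectional fit versus DMSO, with parallel SRB total-protein staining for cytotoxicity.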

CD40, CD40 (gene 958) = assay: BSK_LPS_CD40: BioMAP Diversity Plus: LPS Assay for CD40 Biomarker Activity (AID 2283076); conditions: primary human HUVEC with PBMC; actives raise or lower the signal
Outline: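 In the LPS system of human endothelial cells with peripheral blood mononuclear cells, CD40 levels were read by ELISA 24 h post-treatment. Signal changes in either direction were fitted against the DMSO baseline, with parallel SRB protein staining.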

[11] = read-out: E-selectin (Homo sapiens) (UniProt P16581); assay: BSK_LPS_Eselectin: BioMAP Diversity Plus: LPS Assay for Eselectin Biomarker Activity (AID 2283077); conditions: primary human HUVEC with PBMC; actives raise or lower the signal
Outline: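 E-selectin ELISA on LPS-stimulated endothelial cell/PBMC co-cultures, read 24 h post-treatment; gains and losses fitted against DMSO. Parallel SRB staining (0.1% SRB after 10% TCA fixation, 560 nm) flags overt cytotoxicity.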

[12] = read-out: Interleukin-8 (IL8), CXCL8 (gene 3576); assay: BSK_LPS_IL8: BioMAP Diversity Plus: LPS Assay for Interleukin-8 (IL8) Biomarker Activity (AID 2283078); conditions: primary human HUVEC with PBMC; actives raise or lower the signal
Outline: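 ELISA read-out of IL-8 after 24 h chemical treatment of LPS-activated endothelial/PBMC human primary co-cultures. Changes either up or down relative to DMSO; overt cytotoxicity checked by sulforhodamine B staining in parallel wells.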

[13] = BSK_LPS_SRB: Viability Assessment in the BioMAP Diversity Plus: LPS Assay (AID 2283079); conditions: primary human HUVEC with PBMC;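 further: total protein by sulforhodamine B absorbance as a cytotoxicity measure; measured one day after compound addition; fitted in both directions against DMSO so loss or gain of signal counts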
Outline: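 SRB viability endpoint: cells fixed with 10% TCA, stained with 0.1% SRB, read at 560 nm, 24 h post-dose. HUVEC/PBMC co-culture; signal change in either direction scored relative to DMSO.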

[14] = read-out: Interleukin-1 alpha (IL1a), IL1A (gene 3552); assay: BSK_LPS_IL1a: BioMAP Diversity Plus: LPS Assay for Interleukin-1 alpha (IL1a) Biomarker Activity (AID 2283080); conditions: primary human HUVEC with PBMC; actives raise or lower the signal
Outline: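 Readout is IL-1a level by ELISA, 24 h post-dose, fitted as gain or loss relative to DMSO. System: LPS-activated human primary co-culture of vascular endothelium and peripheral blood mononuclear cells, with parallel SRB total-protein cytotoxicity.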

[15] = read-out: Monocyte Chemoattractant Protein-1 (MCP1), CCL2 (gene 6347); assay: BSK_LPS_MCP1: BioMAP Diversity Plus: LPS Assay for Monocyte Chemoattractant Protein-1 (MCP1) Biomarker Activity (AID 2283081); conditions: primary human HUVEC with PBMC; actives raise or lower the signal;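 on AC50: secreted MCP-1 protein quantified by ELISA in culture supernatant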
Outline: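 Secreted MCP-1 read by ELISA at 24 h post-dosing in an LPS-activated co-culture of endothelial cells with peripheral blood mononuclear cells. Fits run in both directions, DMSO as baseline; parallel SRB staining tracks overt cytotoxicity.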

[16] = BSK_LPS_PGE2: BioMAP Diversity Plus: LPS Assay for Prostaglandin E2 (PGE2) Biomarker Activity (AID 2283082); conditions: primary human HUVEC with PBMC; actives raise or lower the signal;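 on AC50: secreted prostaglandin E2 measured by ELISA in LPS-stimulated co-culture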
Outline: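 HUVEC plus PBMC co-culture stimulated with LPS; secreted PGE2 quantified by ELISA 24 h after chemical dosing. Activity fitted bidirectionally against DMSO as negative control and baseline; parallel SRB total-protein staining served as cytotoxicity check.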

[17] = read-out: Macrophage colony-stimulating factor (MCSF), CSF1 (gene 1435); assay: BSK_LPS_MCSF: BioMAP Diversity Plus: LPS Assay for Macrophage colony-stimulating factor (MCSF) Biomarker Activity (AID 2283083); conditions: primary human HUVEC with PBMC; actives raise or lower the signal
Outline: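 Bidirectional fitting against DMSO was applied to M-CSF levels read by ELISA at 24 h post-dose. The system pairs human umbilical vein endothelium with peripheral blood mononuclear cells; parallel SRB staining tracked cytotoxicity.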

[18] = read-out: Transforming growth factor beta 1 (TGFb1), TGFB1 (gene 7040); assay: BSK_KF3CT_TGFb1: BioMAP Diversity Plus: KF3CT Assay for Transforming growth factor beta 1 (TGFb1) Biomarker Activity (AID 2283072); conditions: primary human keratinocytes with fibroblasts; actives raise or lower the signal
Outline: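 Human keratinocyte plus foreskin fibroblast primary co-culture, dosed with chemical for 24 h. TGF-b1 quantified by ELISA. Activity fitted bidirectionally against DMSO negative control as baseline.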

Measured: AC50

E-selectin (Homo sapiens), sequence (P16581 whole entry, looked up): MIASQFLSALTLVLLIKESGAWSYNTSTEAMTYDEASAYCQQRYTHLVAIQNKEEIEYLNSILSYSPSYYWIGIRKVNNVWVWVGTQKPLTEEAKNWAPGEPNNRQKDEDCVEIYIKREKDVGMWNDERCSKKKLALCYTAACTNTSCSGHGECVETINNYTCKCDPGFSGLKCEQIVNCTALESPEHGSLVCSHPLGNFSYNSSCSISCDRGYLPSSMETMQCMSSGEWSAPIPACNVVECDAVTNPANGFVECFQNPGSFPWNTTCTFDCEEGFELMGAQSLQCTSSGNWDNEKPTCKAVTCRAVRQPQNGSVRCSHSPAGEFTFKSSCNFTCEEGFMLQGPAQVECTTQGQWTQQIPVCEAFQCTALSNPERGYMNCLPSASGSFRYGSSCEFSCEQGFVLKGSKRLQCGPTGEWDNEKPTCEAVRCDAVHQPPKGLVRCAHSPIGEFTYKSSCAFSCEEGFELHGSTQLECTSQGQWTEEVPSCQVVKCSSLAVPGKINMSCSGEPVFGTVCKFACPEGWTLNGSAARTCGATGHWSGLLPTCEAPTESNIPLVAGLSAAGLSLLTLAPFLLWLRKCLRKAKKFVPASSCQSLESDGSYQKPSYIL

O=C(N[C@H]1CN2CCC1CC2)c1ccc2c(c1)OCCO2
active: [16] 2.86 µM
not listed: [18]
inactive: all other assays above

O=C(O)C1(c2ccc3c(c2)OC[C@H](Cc2ccc(-c4ccccc4)cc2)[C@H]3O)CCCC1
inactive: [11] | [12] | [13] | [14] | [15] | [16] | [17]
active: [1] 7.46 µM | [2] 5.07 µM | [3] 30.3 µM | [4] 9.87 µM | [5] 25.7 µM | [6] 31.3 µM | [7] 14 µM | [8] 13.6 µM | [10] 28.6 µM | CD40, CD40 (gene 958) 20 µM

O=C1C=CC(=O)c2ccccc21
active: [1] 1.98 µM | [2] 1.53 µM | [3] 2.71 µM | [4] 2.81 µM | [6] 2.04 µM | [7] 1.67 µM | [18] 1.81 µM | [8] 3.45 µM | [10] 2.86 µM | CD40, CD40 (gene 958) 1.37 µM | [11] 1.44 µM | [12] 1.37 µM | [13] 5.33 µM | [14] 1.07 µM | [15] 2.7 µM | [17] 1.82 µM
inactive: [5] | [16]

CCCCOC(=O)COC(=O)c1ccccc1C(=O)OCCCC
not listed: [9] | [18]
inactive: all other assays above

OCCN(CCO)CCO
not listed: [9]
inactive: all other assays above

Nc1c(Oc2ccccc2)cc(O)c2c1C(=O)c1ccccc1C2=O
active: [7] 0.549 µM
not listed: [9] | [18]
inactive: all other assays above

N#CCCC(Br)(C#N)CBr (configuration not stated)
active: [1] 11.8 µM | [2] 9.61 µM | [3] 26.8 µM | [4] 33.1 µM | [5] 20 µM | [6] 14.4 µM | [7] 20 µM | [8] 20 µM | [9] 20 µM | [10] 23.9 µM | CD40, CD40 (gene 958) 8.78 µM | [11] 20 µM | [12] 26.7 µM | [13] 20 µM | [14] 11.7 µM | [15] 11 µM | [17] 10.6 µM
inactive: [16]

CCC(C)(C#N)N=NC(C)(C#N)CC (configuration not stated)
active: [2] 0.016 µM
not listed: [9] | [18]
inactive: all other assays above

O=C(CCl)NCO
active: [12] 0.0625 µM
not listed: [9] | [18]
inactive: all other assays above

CCOC(=O)CC(=O)CCl
active: [6] 6.58 µM | CD40, CD40 (gene 958) 20 µM | [12] 31.9 µM | [14] 31.1 µM | [15] 26.1 µM | [16] 29 µM | [17] 20 µM
not listed: [9]
inactive: all other assays above

OC(Cc1ccccc1Cl)(Cn1cncn1)C1(Cl)CC1 (configuration not stated)
active: [16] 2.02 µM
not listed: [9] | [18]
inactive: all other assays above

Reference: PubChem BioAssay (EPA / NIEHS)
